Here are results for 23 molecules from PubChem BioAssay (NCATS).

Each structure is given as a SMILES string. Several values for one entry are separate records, joined by “and”; a condition that tells them apart may be missing. Equal entries are not always repeated. Results filed as inconclusive are left out. Values without a mark were called inactive. Calls follow the shape of the dose curve; as a rule, active = well fitted inhibition curve with a large enough effect; inconclusive = small, poorly fitted or top-dose-only effect; inactive = flat fitted curve, though single readings scatter.
% is scaled to controls: 0 for no effect and ±100 for the full control effect.

In the test the test system is KB-3-1. Nature of the test: Cytotoxic Profiling of Annotated Libraries Using Quantitative High-Throughput Screening (AID 1296008). Also: nearly all actives have a fitted effect of over 60% in size. To be noted: Five cell lines viability, CellTiter-Glo ATP luminescence, 48-72 h; max response: hits give low values. Put shortly:
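Cytotoxicity was measured as CellTiter-Glo ATP luminescence, read after 10 min at room temperature. Compound treatment of the cells lasted 48 or 72 hr at 37 degrees Celsius in a qHTS format.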
For `Cc1c(N)nc([C@H](CC(N)=O)NC[C@H](N)C(N)=O)nc1C(=O)N[C@H](C(=O)N[C@H](C)[C@@H](O)[C@H](C)C(=O)N[C@H](C(=O)NCCc1nc(-c2nc(C(=O)NCCCCN=C(N)N)cs2)cs1)[C@@H](C)O)[C@@H](O[C@@H]1O[C@@H](CO)[C@@H](O)[C@H](O)[C@@H]1O[C@H]1O[C@H](CO)[C@@H](O)[C@H](OC(N)=O)[C@@H]1O)c1cnc[nH]1`, the max response is -6.52% and -5.98%.
Regarding `CO[C@@]1(NC(=O)C2SC(=C(C(N)=O)C(=O)O)S2)C(=O)N2C(C(=O)O)=C(CSc3nnnn3C)CS[C@@H]21` (stereo partly drawn), the max response is 1.97%.
As to `NC[C@H]1O[C@H](O[C@H]2[C@H](O)[C@@H](O[C@H]3O[C@H](CO)[C@@H](O)[C@H](N)[C@H]3O)[C@H](N)C[C@@H]2N)[C@H](N)C[C@@H]1O`, the max response is -4.68%.
Regarding `CCCCCCCCCCCCCCCC(=O)OC[C@H](COP(=O)([O-])OCC[N+](C)(C)C)OC(=O)CCCCCCCCCCCCCCC`, the max response is -12.2%.
For `OC[C@H]1O[C@@H](O[C@H]2[C@H](O)[C@@H](O)[C@H](O)O[C@@H]2CO)[C@H](O)[C@@H](O)[C@@H]1O` the value was 4.72%.
Consider `CC(C)[C@@H]1CC[C@@H](C)C[C@H]1O`, for which the max response is -7.15%.
The result for `NC(=O)OCC(O)COc1ccc(Cl)cc1` (stereo not drawn) reads 15.4%; that for `CC(O)[C@@H]1NC(=O)[C@H](Cc2ccccc2)NC(=O)[C@H](C(C)O)NC(=O)[C@H](CCCCN)NC(=O)[C@H](Cc2c[nH]c3ccccc23)NC(=O)[C@H](Cc2ccccc2)NC(=O)[C@H](Cc2ccccc2)NC(=O)[C@H](CC(N)=O)NC(=O)[C@H](CCCCN)NC(=O)[C@@H](NC(=O)CNC(=O)[C@H](C)N)CSSC[C@@H](C(=O)O)NC(=O)[C@H](CO)NC1=O` (stereo partly drawn), -3.89%; that for `CC(=O)OCC(=O)[C@@]1(O)CC[C@H]2[C@@H]3CCC4=CC(=O)CC[C@]4(C)C3=CC[C@@]21C`, -7.13%.
Consider `COc1ccc2c(c1)N(C[C@H](C)CN(C)C)c1ccccc1S2`, for which the max response was -8.39%.
For `CC(=NCc1ccccc1)c1ccccc1O` the value was -11.4%; for `CCOC(=O)Oc1c(OC)cc(C(=O)O[C@@H]2C[C@@H]3CN4CCc5c([nH]c6cc(OC)ccc56)[C@H]4C[C@@H]3[C@H](C(=O)OC)[C@H]2OC)cc1OC`, 3.08%.
For `Cc1c(O)c(=O)ccn1C` the value was 5.64%; for `C=C1CC[C@H](O)C/C1=C\C=C1/CCC[C@]2(C)[C@@H]([C@H](C)CCCC(C)C)CC[C@@H]12`, -5.93%; for `OC[C@H]1OC([S-])[C@H](O)[C@@H](O)[C@@H]1O.[Au+]` (stereo partly drawn), 5.78%.
As for `C=C1CC[C@H](O)CC1=C/C=C1\CCC[C@]2(C)[C@@H]([C@H](C)CC[C@@H](O)C(C)(C)O)CC[C@@H]12`, the max response was 6.41%.
For `COC1[C@@H](O[C@@H]2O[C@H](C)[C@@H](O[C@H]3C[C@@](C)(O)[C@H](OC(=O)CC(C)C)[C@H](C)O3)[C@H](N(C)C)[C@H]2O)[C@@H](CC=O)C[C@@H](C)[C@@H](O)/C=C/C=C/C[C@@H](C)OC(=O)C[C@H]1OC(C)=O` (stereo partly drawn) the value was -19.6%.
The result for `CC(C)CCC[C@@H](C)[C@H]1CC(=O)C2=C3CC[C@H]4C[C@@H](O)CC[C@]4(C)[C@H]3CC[C@@]21C` reads -6.65%.
Take `C=N[C@@H](C(=O)N[C@@H]1C(=O)N2[C@@H]1SC(C)(C)[C@@H]2C(=O)O)c1ccccc1`: the max response was 0.762%.
For `COc1ccc([C@@H]2CC(=O)c3c(O)cc(O[C@@H]4O[C@H](CO[C@@H]5O[C@@H](C)[C@H](O)[C@@H](O)[C@H]5O)[C@@H](O)[C@H](O)[C@H]4O)cc3O2)cc1O` the value was -3.21%; for `CO/N=C(\C(=O)N[C@@H]1C(=O)N2C(C(=O)O)=C(CSc3nc(C)c(CC(=O)O)s3)CS[C@H]12)c1csc(N)n1`, 2.01%; for `CNCC(O)c1ccc(OC(=O)C(C)(C)C)c(OC(=O)C(C)(C)C)c1` (stereo not drawn), -7.58%.
The result for `CC[C@H]1NC(=O)[C@@H](NC(=O)c2ncccc2O)[C@@H](C)OC(=O)[C@H](c2ccccc2)NC(=O)[C@@H]2CC(=O)CCN2C(=O)[C@H](Cc2ccccc2)N(C)C(=O)[C@@H]2CCCN2C1=O` reads 2%.
